# KinaseGlo FLuc: Kinase-Glo luciferase inhibition (counter-screen). 200,000 tested, 0.28% active. Kinase-Glo luciferase, ATP luminescence, 8 min. Potency, µM (top dose mostly 38.3 µM), inactives show top-dose activity change, negative = inhibition, usual class: inhibitors; also: % is scaled to controls: 0 for no effect and ±100 for the full control effect; nearly all actives have a fitted effect of over 60% in size
#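 Recombinant Kinase-Glo luciferase, 10 uM ATP (linear range), luciferin; imidazole pH 7.2 / KCl / MgCl2 / Tween / BSA buffer; 8 min RT; luminescence.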
# HTT cytoprotect: protects HTT-Q103 PC12 cells, measured by ATP | PC12 HTT-Q103 induced, cytoprotection, ATP luminescence, 40 h | Potency, µM (top dose mostly 56.4 µM), inactives show cytoprotection (ATP increase), usual class: activators | 230,000 tested, 0.14% active; also: % of control where 0% means no effect; nearly all actives have a fitted effect of over 45% in size
#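 Stable PC12 Q103-GFP cells in serum-supplemented, phenol red-free DMEM; induction by tebufenozide at 100 nM final; compound dose series; cell viability quantified luminescently from ATP.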
# ALDH1A1 block: blocks purified human ALDH1A1 activity. P00352. Purified ALDH1A1, NADH fluorescence, propionaldehyde substrate. Potency, µM (highest dose often 75.3 µM), for the others: top-dose activity, negative = inhibition, actives largely listed as inhibitors. 220,000 tested, 7.3% active. AID 1030; active = well fitted inhibition curve with a large enough effect, not every such curve was filed as active; inconclusive = small, poorly fitted or top-dose-only effect, or another doubt; inactive = no such curve, though single readings can be large or run the other way;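 also: plate controls were no enzyme wells and a reference inhibitor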
# HPGD block: HPGD (human) dehydrogenase inhibition | purified HPGD, NADH fluorescence kinetic, PGE2 substrate | 150,000 tested, 4.3% active | P15428 | Potency, µM, for the others: top-dose activity change, negative = inhibition, usual class: inhibitors; active = well fitted inhibition curve with a large enough effect, not every such curve was filed as active; inconclusive = small, poorly fitted or top-dose-only effect, or another doubt; inactive = no such curve, though single readings can be large or run the other way; also: % is scaled to controls: 0 for no effect and ±100 for the full control effect
# Target sequence (P15428 whole entry, looked up): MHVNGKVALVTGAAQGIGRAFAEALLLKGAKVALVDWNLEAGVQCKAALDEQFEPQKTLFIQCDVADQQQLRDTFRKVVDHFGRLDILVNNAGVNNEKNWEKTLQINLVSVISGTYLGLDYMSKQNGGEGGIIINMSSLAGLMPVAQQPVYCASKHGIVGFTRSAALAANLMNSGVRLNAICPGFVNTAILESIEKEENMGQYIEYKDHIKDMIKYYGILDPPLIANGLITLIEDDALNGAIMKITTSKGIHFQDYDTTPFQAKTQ
#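 NADH formation kinetics: reaction with 30 uM PGE2 and 1 mM NAD+ (final), 20 nM enzyme, Tris-HCl pH 8 with Tween 20, after 15 min compound preincubation at room temperature. Fluorescence change, last versus first of five reads.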
# HTT aggregate: reduces HttQ103-GFP aggregates in PC12 cells | PC12 HttQ103-GFP aggregates, Acumen cytometry, 40 h | Potency, µM (series often up to 46.1 µM), for inactives: at the highest dose activity change, negative = inhibition, hits mostly inhibitors | 220,000 tested, 1.1% active | AID 1688; also: % is scaled to controls: 0 for no effect and ±100 for the full control effect; nearly all actives have a fitted effect of over 60% in size
#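 Inducible Q103 Huntingtin exon 1–GFP PC12 line, 1500 cells/well in phenol red free DMEM with 5% equine and 5% calf serum. Tebufenozide 100 nM induced expression; compounds titrated; aggregates quantified by cytometry.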
# Lamin A splicing: LMNA splicing modulation | HeLa LMNA splicing GFP/RFP minigene ratio, 48 h | Potency, µM (titrated, usually from 46.1 µM), inactives show at the highest dose ratio change, negative = inhibition, usual class: inhibitors | 200,000 tested, 0.01% active; active = well fitted inhibition curve with a large enough effect in the signal ratio, with a control signal flat, not every such curve was filed as active; inconclusive = small, poorly fitted or top-dose-only effect, or effect the other way, or a change in a side signal; the % refers to the signal ratio; also: % is scaled to controls: 0 for no effect and ±100 for the full control effect
#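 S3 HeLa cells stably expressing lamin A-EGFP splicing minigene plus DsRed2, 600 cells/well, 48 h compound exposure at 37C. Laser-scanning cytometry; analysed as GFP (500-530 nm)/RFP (575-640 nm) total intensity ratio; 0.5% DMSO vehicle.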
# * marks the source's active call; other numbers are inactive results; ? = inconclusive; . = no result given; [ ] = remark or other dose. In the library only some 9% were active in any assay of this set; here they are far more common. Unless noted, calls follow the shape of the dose curve; as a rule, active = well fitted curve in the direction sought with a large enough effect; inconclusive = small, poorly fitted or top-dose-only effect, or another doubt; inactive = no such curve, though single readings can be large; an effect the other way counts as inactive or inconclusive. Potency is read from the fitted curve at half-maximal effect.
SMILES,KinaseGlo FLuc,HTT cytoprotect,ALDH1A1 block,HPGD block,HTT aggregate,Lamin A splicing
CCOc1ccc(N2C(=O)C3Sc4[nH]c(=O)sc4C(/C=C/c4ccccc4)C3C2=O)cc1 (stereo not given),1.4%,-8.7%[10 µM],11.2µM*,-20.4%,?,-9.6%
NS(=O)(=O)c1cccc(NC(=O)c2cccs2)c1,.,5.8%[10 µM],.,.,-8.5%[9.22 µM],.
N#CCCCN1C(=O)C(=C(C#N)C#N)c2ccccc21,-6.1%,3.6%[10 µM],0.794µM*,.,-13.1%[9.22 µM],-15.8%[46 µM]
Oc1c(C(c2cccs2)N2CCN(c3ccccc3)CC2)ccc2cccnc12 (stereo not given),4.9%,-31.7%,2µM*,1.78µM*,12.1%,?
CCOc1ccc(Nc2nc3cc(S(=O)(=O)N(CC)CC)ccc3o2)cc1,1.6%,-15.0%,3.16µM*,3.55µM*,6.0%,?
COc1ccc(-n2c(-c3ccccc3)nc(=S)c3c2CCCC3)cc1,-4.2%,-8.7%,3.1%,-11.0%,9.8%,-5.9%
CC(C)Oc1ccc(CNC(=O)c2ccc3c(c2)N(C)C(=O)C2CCCCN32)cc1 (stereo not given),.,.,.,.,.,-28.4%[46 µM]
COCCN1C=C(C(=O)OC)C(c2ccccc2C(F)(F)F)C(C(=O)OC)=C1,-2.5%,?,?,?,2.4%,3.5%
Cc1cccc2cc(CN(Cc3nnnn3C3CCCCC3)C3CCCC3)c3nnnn3c12,3.6%,-1.8%[10 µM],3.16µM*,-2.2%,-20.6%,-6.2%
N#CCCN(C(=O)CCl)c1cccc(Cl)c1,-0.6%,-115.8%,0.112µM*,.,17.8µM*,.
CCOC(=O)c1ccc(NC(=O)c2c(NCc3cccs3)sc3c2CCCCC3)cc1,.,.,.,.,.,9.7%[46 µM]
Cc1sc2nc(CSCC(=O)Nc3ccc(OC(F)F)cc3)[nH]c(=O)c2c1C,2.0%,0.6%[10 µM],39.8µM*,.,8.4%,.
Cc1ccc(S(=O)(=O)c2c(Nc3ccccc3)sc(C(=O)c3ccc4c(c3)OCO4)c2N)cc1,.,.,.,.,.,-6.6%[46 µM]
NC(=O)c1c(NC(=O)CCCC(=O)O)sc2c1CCCCCC2,0.1%,.,5.9%,28.2µM*,6.6%,?
COc1ccc(NC(=O)C(NCC(C)C)c2ccccc2)cc1Cl (stereo not given),-1.8%,-46.3%,1.41µM*,.,-6.2%,.
CCn1c(SCC(=O)Nc2ccccc2C(=O)OC)nc2ccsc2c1=O,.,.,.,.,.,-10.8%[46 µM]
CCc1c(C)sc(NC(=O)C2CCCCC2C(=O)O)c1C(N)=O (stereo not given),6.8%,-23.1%,1.58µM*,3.98µM*,-2.1%,8.4%
O=C(Nc1ccc2c(c1)OCO2)C(c1ccccc1)N1CCC2(CC1)OCCO2 (stereo not given),-2.0%,-0.9%[10 µM],?,-0.9%,8.4%,-11.5%
COc1ccc(NC(=O)c2ccc(-c3nn(C)c(=O)c4ccccc34)cc2)cc1,4.9%,-3.9%[10 µM],4.8%,.,-14.3%[9.22 µM],?
COCCCN=C1NN=C(c2cc(C)n(-c3ccccc3)c2C)CS1,2.3%,.,8.91µM*,-15.9%,8.1%,?
COC(=O)N/N=C\c1c(C)[nH]n(-c2ccccc2)c1=O,-3.7%,0.3%[10 µM],-13.5%,.,-2.5%[9.22 µM],-6.1%[46 µM]
O=C(NCc1ccc2c(c1)OCO2)C1CC(c2ccccc2O)=NO1 (stereo not given),1.6%,9.3%,11.2µM*,-24.3%,-0.9%[9.22 µM],-0.6%
CCN(c1ccccc1)c1nc2nonc2nc1NCCO,.,7.7%[10 µM],.,.,4.1%[9.22 µM],.
CCC(=O)Nc1sc(Cc2ccccc2)c(C)c1C(N)=O,2.0%,-11.2%[10 µM],22.4µM*,.,-22.6%[9.22 µM],?
COc1ccc(N2CCN(C(C)C(=O)N3CC(C)OC(C)C3)CC2)cc1 (stereo not given),.,-30.0%,?,.,28.8%,.
SMILES,KinaseGlo FLuc,HTT cytoprotect,ALDH1A1 block,HPGD block,HTT aggregate,Lamin A splicing
COC(CNC(=O)C1CCN(C(=O)c2cc3oc(C)cc3n2Cc2c(F)cccc2Cl)CC1)OC,.,?,?,.,-16.0%,.
C#CCOCCOCCOCCNc1nc(N2CCOCC2)nc(N2CCN(C(=O)[C@H](CCC(=O)O)n3cc(C(N)Cc4ccc(O)cc4)nn3)CC2)n1 (stereo not given in full),.,-0.8%[10 µM],-12.7%,.,-3.6%[9.22 µM],.
Cc1nc2ccc(Cl)cc2[nH]1,.,17.5%,18.0%,-10.6%,.,.
COC(=O)c1ccc(NC(=S)N2CCN(Cc3cccc(C)c3)CC2)cc1,-1.1%,-21.9%,-9.1%,-2.0%,22.5%,-5.2%
CCC(=O)N1CCN(c2ccc(NC(=S)NC(=O)COc3ccccc3)cc2)CC1,5.5%,0.3%,-1.0%,.,-0.7%,.
C[n+]1cc[nH]c1SCC(=O)c1ccccc1,-25.0%,-18.3%,25.1µM*,-7.7%,8.4%,-5.8%
CCOC(=O)C1(CC2CCCCO2)CCN(S(=O)(=O)c2cc(C)cs2)CC1 (stereo not given),-6.2%,-22.5%[10 µM],10µM*,.,-21.4%[9.22 µM],.
COCCNc1nc(NCc2cccc(Cl)c2)c2cnn(C)c2n1,.,.,.,.,.,-3.7%[46 µM]
O=C(O)CCN1C(=O)/C(=C\c2ccc(-c3nc4ccccc4s3)o2)SC1=S,17.0%,?,?,15.8µM*,.,-2.6%
CC1CCCN(C(c2cccs2)c2nnnn2Cc2ccccc2)C1 (stereo not given),1.8%,-14.7%,3.16µM*,-18.2%,2.3%[9.22 µM],13.6%
Cc1cc(C)c(C#N)c(SCC(=O)C(C)(C)C)n1,1.1%,-13.7%,?,31.6µM*,-23.8%,29.7%
CS(=O)(=O)Nc1ccc(Cc2ccc(NS(C)(=O)=O)cc2)cc1,0.7%,0.7%[10 µM],?,?,?,?
